# Measurements taken from PubChem BioAssay (Tox21).
# Inconclusive results are not listed. Entries that show only a call come without a potency. Unmarked numbers belong to inactive results. Calls of active or inactive are those of the source. Calls come from the whole dose curve; as a rule, active = well fitted cell-killing curve with a large enough effect in the repeat runs; inconclusive = weak or mixed curves, or effect the other way; inactive = flat fitted curve, though single readings scatter.
# Experiments:
# [1] = cAMP Responsive Elements (CRE) small molecule antagonists, cell-based qHTS assay: qHTS cell viability counter screen (AID 2060913); note: nearly all actives have a fitted effect of over 40% in size
# How it was run: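 Cytotoxicity read in the same wells as the CRE-bla HEK293T antagonist assay: after 3 h compound with 0.25 uM NKH477 final and 2 h beta-lactamase substrate, CellTiter-Glo luminescence measured.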
# [2] = cAMP Responsive Elements (CRE) small molecule agonists, cell-based qHTS assay: qHTS cell viability counter screen (AID 2060914);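 note: viability read after 3 h of compound exposure; nearly all actives have a fitted effect of over 50% in size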
# How it was run: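 CRE-bla HEK293T cells in 10% dialyzed FBS medium were exposed to compounds for 3 h at 37C after 18 h plating. CellTiter-Glo was then added in the same wells, and luminescence was read after 30 min at room temperature.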
SMILES,Potency [1],Potency [2],"viability change, negative = cytotoxic [1]","activity change, negative = cytotoxicity [2]"
Nc1ccc(N=Nc2ccccc2)c(N)c1,inactive,inactive,,
CCCCCCOc1ccc(N)cc1,inactive,inactive,,
CC1=C(/C=C/C(C)=C/C=C/C(C)=C/C(=O)O)C(C)(C)CCC1,inactive,inactive,,
COc1cccc(Br)c1,inactive,inactive,,
C/C=C/C=N/NC(=O)c1ccncc1,inactive,inactive,,
Cc1ccsc1/C=C/C1=NCCCN1C,inactive,inactive,,
Cc1ccc(C(=O)O)cc1,inactive,inactive,,
CCCN1C[C@H](CSC)C[C@@H]2c3cccc4[nH]cc(c34)C[C@H]21,inactive,inactive,,
CCCCC(CC)COCCC#N (centres undefined),inactive,inactive,,
CCO[Si](C)(CCCOCC1CO1)OCC (centres undefined),inactive,inactive,,
OCCc1ccccc1,inactive,inactive,,
O=C(CC(=O)c1ccccc1)c1ccccc1,inactive,inactive,,
Cc1cccc(C(=O)O)c1[N+](=O)[O-],inactive,inactive,,
CCCC(CCC)C(=O)O,inactive,inactive,,
CC1C(C)(C)C2=C(C(=O)CCC2)C1(C)C (centres undefined),inactive,inactive,,
Cc1c(-c2cccnc2)c2ccccc2n1CCCCC(=O)O,inactive,inactive,,
CC(C)(O)c1ccc(CNC(=O)c2cccnc2Oc2ccc3nonc3c2)cc1,inactive,inactive,,
COC(=O)Nc1nc2ccc(S(=O)c3ccccc3)cc2[nH]1 (centres undefined),inactive,inactive,,
Cc1cccc(C(C)(C)C)c1O,inactive,inactive,,
c1ccc2occc2c1,inactive,inactive,,
O=C1Nc2ccc([N+](=O)[O-])cc2C1=O,inactive,inactive,,
O=C(O)CCCCCC(=O)O,inactive,inactive,,
O=C(NCC(O)CO)c1c(I)c(C(=O)NCC(O)CO)c(I)c(N(CCO)C(=O)CO)c1I (centres undefined),inactive,inactive,,

SMILES,Potency [1],Potency [2],"viability change, negative = cytotoxic [1]","activity change, negative = cytotoxicity [2]"
O=C(Oc1ccccc1C(=O)O)c1ccccc1O,inactive,inactive,,
Clc1nc(C(Cl)(Cl)Cl)c(Cl)c(Cl)c1Cl,inactive,inactive,,
CC(CN1c2ccccc2Sc2ccccc21)N(C)C (centres undefined),inactive,inactive,,
CN1CCN(c2c(F)cc3c(=O)c(C(=O)O)cn4c3c2OCN4C)CC1,,,3.45% [at 18.9 µM],10.7% [at 18.9 µM]
CCCCc1ccc(N)cc1,inactive,inactive,,
Cn1cc(S(C)=O)c(=O)c2ccc(F)cc21 (centres undefined),inactive,inactive,,
O=C(O)Cc1csc(-c2ccc(Cl)cc2)n1,inactive,inactive,,
O=C(O)CCCC[P+](c1ccccc1)(c1ccccc1)c1ccccc1,inactive,inactive,,
C[N+](C)(C)CCO,inactive,inactive,,
O=C(O)CCCCCCCCCC(=O)O,inactive,inactive,,
O=C(O)CCCCCCCCC(=O)O,inactive,inactive,,
OCCCCCCO,inactive,inactive,,
O=C(O)/C=C/C(=O)O,inactive,inactive,,
CC(COc1ccccc1)N(CCCl)Cc1ccccc1 (centres undefined),inactive,inactive,,
Cc1ccc2c(c1)C(=O)OC2=O,inactive,inactive,,
CCN(CC)c1ccc(C(=O)c2ccccc2C(=O)O)c(O)c1,inactive,inactive,,
Cc1cc(C)c(O)c(C)c1,inactive,inactive,,
CCCCCCCCCCC,inactive,inactive,,
OCc1ccccc1,inactive,inactive,,
CCCCCCCCC(=O)O,inactive,inactive,,
Nc1cccc2c(=O)[nH][nH]c(=O)c12,inactive,inactive,,
CC(C[N+](C)(C)C)OC(N)=O (centres undefined),inactive,inactive,,
CCC[Si](OC)(OC)OC,inactive,inactive,,

SMILES,Potency [1],Potency [2],"viability change, negative = cytotoxic [1]","activity change, negative = cytotoxicity [2]"
Cc1cc(C)cc(O)c1,inactive,inactive,,
O=[N+]([O-])c1cccc(S(=O)(=O)O)c1,inactive,inactive,,
Cc1cc(Cc2ccc(N)c(C)c2)ccc1N,inactive,inactive,,
Nc1nc(CC(=O)O)cs1,inactive,inactive,,
CCCC(O)C(O)CO (centres undefined),inactive,inactive,,
CCOc1ccc(O)cc1,inactive,inactive,,
CC(C)(C)C(=O)CCc1ccc(Cl)cc1,inactive,inactive,,
O=c1[nH]c2ccc(S(=O)CCN3CCC(Cc4ccc(F)cc4)CC3)cc2o1 (centres undefined),inactive,inactive,,
O=C1CC[C@H](C(=O)N2CCCCC2)N1,inactive,inactive,,
CCCCCCCCC(CO)CCCCCC (centres undefined),inactive,inactive,,
CSc1nc(NC2CC2)nc(NC(C)(C)C)n1,inactive,inactive,,
Brc1ccccc1-c1ccccc1,inactive,inactive,,
COc1cc2nc(N(C)CCCNC(=O)C3CCCO3)nc(N)c2cc1OC (centres undefined),inactive,inactive,,
O=c1[nH]c2cc(C(F)(F)F)c(N3CCOCC3)cc2n(CP(=O)(O)O)c1=O,inactive,inactive,,
C[C@](N)(Cc1ccc(O)c(O)c1)C(=O)O,inactive,inactive,,
C1=CCC(c2ccccc2)CC1 (centres undefined),inactive,inactive,,
Fc1ccccc1,inactive,inactive,,
N[C@@H](Cc1cc(I)c(O)c(I)c1)C(=O)O,inactive,inactive,,
CCNC(=O)[C@@H]1CCCN1C(=O)[C@H](CCCN=C(N)N)NC(=O)[C@H](CC(C)C)NC(=O)CNC(=O)[C@H](Cc1ccc(O)cc1)NC(=O)[C@H](CO)NC(=O)[C@H](Cc1c[nH]c2ccccc12)NC(=O)[C@H](Cc1cnc[nH]1)NC(=O)[C@@H]1CCC(=O)N1,inactive,inactive,,
COC(=O)C(C)O (centres undefined),inactive,inactive,,
NNc1nc(-c2ccc(N)cc2)cs1,inactive,inactive,,
